# LAP4-GFP MLPCN – yeast TOR pathway LAP4-GFP modulation; S. cerevisiae LAP4-GFP multiplex, flow cytometry GFP, 3 h; median GFP as percent of DMSO wells; GFP response vs DMSO, % at 10 µM; 320,000 tested, 0.34% active; AID 2023;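 active = GFP response vs DMSO above a set limit, about the screen mean plus 3 SD, cut at about 150% in these data; inconclusive = under 70 cell events counted for the yeast strain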
# RPL19A-GFP yeast – alters RPL19A-GFP fluorescence in TOR pathway yeast screen | 330,000 tested, 0.3% active | AID 2025 | S. cerevisiae RPL19A-GFP strain, flow cytometry, 3 h; stronger effect = lower value | percent response vs DMSO, % at 10 µM;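 active = percent response vs DMSO below 50%; inconclusive = fewer than 70 events counted for the yeast strain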;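 also: median channel GFP fluorescence of the barcoded RPL19A-GFP strain; ratio of sample median GFP to plate DMSO average so 100% = DMSO; lower means less RPL19A-GFP as with rapamycin TOR inhibition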
# CIT2-GFP yeast – modulators of TOR pathway CIT2-GFP in S. cerevisiae; S. cerevisiae CIT2-GFP strain, flow cytometry, 3 h; 100 means same as DMSO wells; GFP response vs DMSO, % at 10 µM; 320,000 tested, 0.065% active; AID 2029;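 active = GFP response relative to DMSO above a set limit, near the screen mean plus 3 SD, cut at about 150% in these data; inconclusive = Fewer than 70 cells measured for a yeast strain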;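 also: ratio of well median GFP fluorescence to mean of DMSO wells on the plate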
# MEP2 TOR yeast – modulators of TOR pathway MEP2-GFP in S. cerevisiae. GFP response vs DMSO, % at 10 µM. AID 2016. 330,000 tested, 0.51% active. S. cerevisiae MEP2-GFP strain, flow cytometry GFP, 3 h; 100% = DMSO control level;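 active = GFP response versus DMSO above a set limit, roughly screen mean plus 3 SD, cut at about 180% in these data; inconclusive = fewer than 70 cells counted for a yeast strain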;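 also: median GFP fluorescence of the barcode-gated MEP2-GFP cells per well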
# AGP1-GFP MLPCN – modulators of TOR pathway AGP1-GFP in S. cerevisiae; S. cerevisiae AGP1-GFP multiplex flow cytometry, 3 h; GFP as percent of DMSO wells; GFP response vs DMSO, % at 10 µM; 320,000 tested, 0.02% active; AID 2066;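 active = GFP response relative to DMSO above a set limit, near screen average plus 3 SD, cut at about 150% in these data; inconclusive = fewer than 70 cells counted for the yeast strain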;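 also: median GFP channel fluorescence of the gated AGP1 strain per well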
# * = called active by the depositor; u = inconclusive; x = no result shown; [ ] = dose if it differs, or a comment. Only some compounds are listed: those with a hit (about 0.92% of all), similar ones and a draw of the others.
SMILES,LAP4-GFP MLPCN,RPL19A-GFP yeast,CIT2-GFP yeast,MEP2 TOR yeast,AGP1-GFP MLPCN
CC(=O)N1CCc2cc(S(=O)(=O)CCC(=O)NCCc3ccccc3)ccc21,79,28*[may fluoresce violet],u,121,u
Cc1ccc(-c2nn(CC(=O)NN3CCOCC3)c(=O)c3ccccc23)cc1,108,98,91,92,101
Cc1onc(-c2c(Cl)cccc2Cl)c1NC(=O)NNc1ccccc1,106,100,107,107,105
COc1ccc(CC2(CO)CCN(Cc3cnn(C)c3C)CC2)cc1,167*[may fluoresce violet],14*[may fluoresce violet],u,87,u
c1ccc(CSc2ccc(-c3ccccn3)nn2)cc1,155*,91,83,109,93
Cc1ccc([N+](=O)[O-])cc1NCC(=O)NN,95,60,u,188*[may fluoresce violet],20
O=C(O)CCC(=O)NNC(=O)CCC1CCCCC1,99,93,96,93,97
COc1ccc(/C(C)=N/NC(=O)CNC(=O)/C=C\c2ccccc2OC)c(OC)c1,91,92,96,90,97
O=c1c2ccc([N+](=O)[O-])c3cccc(c32)c2nc3ccccc3n12,148,106,119,183*,108
O=C(Cn1nc(-c2ccccc2)c2ccccc2c1=O)NCCN1CCOCC1,94,42*[may fluoresce violet],u,734*[may fluoresce violet],u
COc1ccc2cc(C(N)=O)c(=Nc3ccc(C)cc3)oc2c1,102,102,106,106,107
Cc1ncn(-c2ccccc2)c1-c1ccccc1,108,97,88,83,82
COc1ccccc1NC(=O)C(C)OC(=O)/C(=C/c1ccccc1)NC(C)=O (stereo unspecified),106,103,108,106,107
C[C@]12C=CC(=O)C=C1CC[C@@H]1[C@@H]2[C@@H](O)C[C@@]2(C)[C@H]1CC[C@]2(O)C(=O)COC(=O)CCC(=O)O,86,55,u,346*[may fluoresce violet],15
Cc1ccc(NC(=O)C2CCN(S(=O)(=O)c3cccc4nonc34)CC2)cc1,71,53,u,297*[may fluoresce violet],16
Cc1ccc(NC(=O)C/C(N)=N/OC(=O)Nc2cccc(C)c2)cc1,100,99,106,110,99
CCOC(=O)c1ccc(N2CCOCC2)c(NS(=O)(=O)c2ccc(F)cc2)c1,107,95,168*[may fluoresce green],111,119
COC(=O)Nc1ccc(S(=O)(=O)N(CCO)CC(F)(F)C(F)F)cc1,86,89,96,96,88
CCOC(=O)C1CCN(C(=O)c2cc3c(=O)n4ccccc4nc3s2)CC1,84,98,85,90,87
CCOc1ccc(-c2nnc(-c3ccccc3)o2)cc1,94,30*[may fluoresce violet],u,394*[may fluoresce violet],x
O=C(OC(c1ccc(NS(=O)(=O)c2ccccc2)cc1)(C(F)(F)F)C(F)(F)F)c1ccccc1,112,98,92,194*,91
Cc1cccc(/C(N)=N/OC(=O)C23CC4CC(CC(C4)C2)C3)c1,119,93,154*,87,54
O=C(COC(=O)c1ccc([N+](=O)[O-])cc1)Nc1ccccc1C(=O)NC1CC1,89,95,102,97,95
Cn1cnc([N+](=O)[O-])c1S(=O)(=O)c1cccc(Cl)c1,110,96,106,177*,123
Cc1ccc(-n2nc3c(N4CCC(C(=O)N5CCC(C(N)=O)CC5)CC4)nnc(C)c3c2C)cc1,91,97,102,103,97
SMILES,LAP4-GFP MLPCN,RPL19A-GFP yeast,CIT2-GFP yeast,MEP2 TOR yeast,AGP1-GFP MLPCN
Cc1onc(-c2c(Cl)cccc2Cl)c1NC(=O)NNc1c(Cl)cncc1Cl,131,90,123,205*,142
Cc1ccc(-n2c(C)cc(/C=N/NC(=O)Cn3c4ccccc4c(=O)c4ccccc43)c2C)cc1,78,37*[may fluoresce violet],u,244*[may fluoresce violet],20
CN1CCN(S(=O)(=O)c2ccc(NC(=O)c3ccc(Br)o3)cc2)CC1,76,21*[may fluoresce violet],u,394*[may fluoresce violet],u
Cc1ccccc1NC(=O)CCC(=O)N/N=C/c1ccncc1,105,95,83,93,101
COc1cc(C=C2C(=O)c3ccccc3C2=O)ccc1O,90,103,96,91,97
COc1ccc(CNC(=O)c2c(O)c3cccc4c3n(c2=O)CCC4)cc1OC,88,38*[may fluoresce violet],u,295*[may fluoresce violet],x
COc1ccc(CN2CCNC(=O)C2CC(=O)NCCN2CCCCC2=O)c(F)c1 (stereo unspecified),87,91,91,89,84
NCCC1CCCC(CCN)N1 (stereo unspecified),454*[may fluoresce red],u,86,110,85
COc1cc(/C=C/C(=O)c2c(O)ccc3c(C)cc(=O)oc23)ccc1O,160*,89,61,91,88
CCCCOc1ccc(C(=O)N2CCN(c3ccc(N4CCOCC4)nn3)CC2)cc1,157*,78,70,79,68
Cc1nnc(NC(=O)c2nc(S(=O)(=O)Cc3ccccc3)ncc2Cl)s1,168*,102,112,111,113
O=C(Nc1ccc(S(=O)(=O)N2CCCC2)cc1)c1ccc(Br)o1,102,98,107,106,95
O=C(Nc1ccc(NC(=O)c2ccco2)cc1)c1ccco1,76,99,97,87,91
COC(=O)C(NC(=O)c1ccccc1)=C1C=C(C)OC(C)=C1,101,64,u,209*[may fluoresce violet],x
Cc1ccc(N=C2NC(=O)/C(=C/C=C/c3ccco3)S2)cc1,103,98,97,97,98
NC(=O)C1CCN(c2cc(Cl)ccc2[N+](=O)[O-])CC1,x,41*[may fluoresce violet],x,u,x
Cc1ccc(C(C(=O)NC2CCCCC2)N(CCCN2CCOCC2)C(=O)c2snc(C(N)=O)c2N)cc1 (stereo unspecified),74,41*,82,181*,19
Cc1cc(C)c2c(n1)nn1c(NCCCN(C)C)cc(C)nc21,106,35*[may fluoresce violet],u,259*[may fluoresce violet],46

# Bioassay records (PubChem)
